Data as given in article PMC10726135, “HNF4α isoforms regulate the circadian balance between carbohydrate and lipid metabolism in the liver”.
Over roughly 18,000 sequences, “log2 normalized intensity” has its median near 0.39; the highest 2% begin near 6.6. Many of the other results were omitted from the sample, so the highest values are more common in it than they were.

Target: T1, HNF4alpha2 (COS-7 nuclear extract) (Homo sapiens, UniProt P41235 1-474)
T1 sequence: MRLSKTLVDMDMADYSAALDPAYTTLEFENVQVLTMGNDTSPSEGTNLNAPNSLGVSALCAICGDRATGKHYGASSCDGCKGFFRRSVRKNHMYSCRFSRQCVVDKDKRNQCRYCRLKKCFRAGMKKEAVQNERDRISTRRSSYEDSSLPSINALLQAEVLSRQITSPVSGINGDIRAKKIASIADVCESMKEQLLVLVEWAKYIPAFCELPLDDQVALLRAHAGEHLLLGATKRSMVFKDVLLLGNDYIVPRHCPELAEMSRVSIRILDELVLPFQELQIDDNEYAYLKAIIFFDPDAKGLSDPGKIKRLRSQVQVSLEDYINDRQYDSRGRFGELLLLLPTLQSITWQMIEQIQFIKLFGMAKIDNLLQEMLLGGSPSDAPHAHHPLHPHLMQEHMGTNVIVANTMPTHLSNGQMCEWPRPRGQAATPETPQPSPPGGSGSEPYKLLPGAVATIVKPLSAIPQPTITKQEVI
Test: protein-binding microarray; COS-7 nuclear extract on double-stranded Agilent 4x180k PBM; binding buffer, salt, pH and temperature not given in the material; high values mean tight binding
Details: chain copies: 2; label: 3' end of strand 1 on the slide; dsDNA, one strand shown
In short: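 Binding signal is the background-corrected, normalized gProcessedSignal calculated by Agilent software. It was measured by applying nuclear extracts of COS-7 cells transiently transfected with a human HNF4α isoform expression vector to a custom Agilent SurePrint G3 4x180k array of ~44,000 double-stranded ~60-nt test sequences in quadruplicate, then imaging bound HNF4α on an Agilent G2565CA scanner at 2-µm resolution.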

Sequence	binding signal
TCCTGCCTTGGAGAAGTGAACTTTGCCCTCGCCTAGGGAGATTAGAGTATCGGTCGA	10.2 log2 normalized intensity
CCCAGGTCACCCACAACCTACCCTTTGCCCGCCTAGGGAGATTAGAGTATCGGTCGA	3.99 log2 normalized intensity
TGCGTGTTATCTATGGAACATGGACTTTGAGCCTAGGGAGATTAGAGTATCGGTCGA	8.74 log2 normalized intensity
TATCTTCGTATAGAAACAAGACAGAATGATGCCTAGGGAGATTAGAGTATCGGTCGA	-0.775 log2 normalized intensity
TTGTTTACTCATGTGGTCCTAAGACTAACCGCCTAGGGAGATTAGAGTATCGGTCGA	-0.3 log2 normalized intensity
GATCCTCCCACTTCAGCCTCCCGAGTAGTTGCCTAGGGAGATTAGAGTATCGGTCGA	2.81 log2 normalized intensity
GGATAATGTGCCCTTTGTACCTGGGGCAAAGCCTAGGGAGATTAGAGTATCGGTCGA	5.03 log2 normalized intensity
GATGTTCTACACTGCTTACCCTGCAGTGTGGCCTAGGGAGATTAGAGTATCGGTCGA	0.052 log2 normalized intensity
CAAATAAAGTTTGAGGAGAGTCAAAGGTTAGCCTAGGGAGATTAGAGTATCGGTCGA	3.24 log2 normalized intensity
AATCTGAATTAACTCTTTACACAGTTCTGAGCCTAGGGAGATTAGAGTATCGGTCGA	-0.00196 log2 normalized intensity
CCTTGACCCTTCCTCCCATTTGCTGCTCTAGCCTAGGGAGATTAGAGTATCGGTCGA	2.08 log2 normalized intensity
TGAGTCTGGTGTTTCCCTGTTTGCTTCTGCGCCTAGGGAGATTAGAGTATCGGTCGA	0.819 log2 normalized intensity
CATCTGAACTCTTCATGGACTCCTCTTATCGCCTAGGGAGATTAGAGTATCGGTCGA	1.6 log2 normalized intensity
TCTCTGGCTTGATCCCTGAACTTTGCTCCCGCCTAGGGAGATTAGAGTATCGGTCGA	7.97 log2 normalized intensity
AACACTATCTTCTTTCAGTGTTGACCTTTGGCCTAGGGAGATTAGAGTATCGGTCGA	6.87 log2 normalized intensity
AAGCTCTGGAGTCCAAAGGTCAGCAAGCCTGCCTAGGGAGATTAGAGTATCGGTCGA	7.73 log2 normalized intensity
AGCATTTTTGTATGCATAAGGCCTTGGACCGCCTAGGGAGATTAGAGTATCGGTCGA	3.11 log2 normalized intensity
TCTGCCTTTTATCTATTTGTCGCCTCTGACGCCTAGGGAGATTAGAGTATCGGTCGA	0.141 log2 normalized intensity
GGCCCAGAGCACAACCTTTGGCCGTGCATGGCCTAGGGAGATTAGAGTATCGGTCGA	2.45 log2 normalized intensity
TTTGGAGTTTGACCTGGAGCCAGGGCCTTTGCCTAGGGAGATTAGAGTATCGGTCGA	3.11 log2 normalized intensity
TGAGTATCCAAAGGTCAGTGACAAATGTCAGCCTAGGGAGATTAGAGTATCGGTCGA	3.65 log2 normalized intensity
GGACTCTGGAACCATCAGGATTCCAGAGGAGCCTAGGGAGATTAGAGTATCGGTCGA	1.86 log2 normalized intensity

Sequence	binding signal
TTCCAAAGGTCACCCGTATTCCTTAGCTTAGCCTAGGGAGATTAGAGTATCGGTCGA	1.6 log2 normalized intensity
TTTTCTTGGACTTTGGTCATCCTTTACTTTGCCTAGGGAGATTAGAGTATCGGTCGA	6.04 log2 normalized intensity
CATTTTACAGTGCCATTTATCAGTGATTTCGCCTAGGGAGATTAGAGTATCGGTCGA	0.854 log2 normalized intensity
TGAGACTTTGGACTTTTGAACTAAGGCTGGGCCTAGGGAGATTAGAGTATCGGTCGA	4.72 log2 normalized intensity
CATGGACTTTGAACCAAGATATGCTAACATGCCTAGGGAGATTAGAGTATCGGTCGA	4.81 log2 normalized intensity
CTATCATTATCTCTCACTGCAGAAACTCTGGCCTAGGGAGATTAGAGTATCGGTCGA	1.35 log2 normalized intensity
TAACTCAAAATCTGCTCTGTCCTGAGATGTGCCTAGGGAGATTAGAGTATCGGTCGA	1.06 log2 normalized intensity
AATGGTGGGATAGGAGACATGAAGGACATAGCCTAGGGAGATTAGAGTATCGGTCGA	-0.721 log2 normalized intensity
AAGGAGCTTGGGAAGACAGATGTGATATTCGCCTAGGGAGATTAGAGTATCGGTCGA	-0.781 log2 normalized intensity
CTGGGCCCTGCCTGACCTGCCCTTTGTCCCGCCTAGGGAGATTAGAGTATCGGTCGA	6.28 log2 normalized intensity
ATGACTCCAAAGTTCAAACTCTGAAAGCACGCCTAGGGAGATTAGAGTATCGGTCGA	2.34 log2 normalized intensity
TACCTGTGCAGATATTTAACCTTTGATCTGGCCTAGGGAGATTAGAGTATCGGTCGA	7.34 log2 normalized intensity
GACTCATCTCCAAACGAGACTTTGGACTTTGCCTAGGGAGATTAGAGTATCGGTCGA	8.97 log2 normalized intensity
TCCCTCTGCTCCCCTGGCCTCACCCTTGTCGCCTAGGGAGATTAGAGTATCGGTCGA	2.72 log2 normalized intensity
AGGTCAGGGAGTAGGTTTGATTTGTGAAAGGCCTAGGGAGATTAGAGTATCGGTCGA	0.942 log2 normalized intensity
TCTCTCCCTCCTCCTTTTTTTCCCCTCCCTGCCTAGGGAGATTAGAGTATCGGTCGA	4.61 log2 normalized intensity
GACATTCCTTCAGCGTGAACTTTGACATGAGCCTAGGGAGATTAGAGTATCGGTCGA	5.5 log2 normalized intensity
CCCTCCTTAAGACCTAGATGGAATGTTGTGGCCTAGGGAGATTAGAGTATCGGTCGA	1.29 log2 normalized intensity
CTGCCTTAGTCCCAGTATGGTCTCAGTAATGCCTAGGGAGATTAGAGTATCGGTCGA	-0.127 log2 normalized intensity
CATGCTCCCCACCCCCAACTTCCCCAACCCGCCTAGGGAGATTAGAGTATCGGTCGA	6.67 log2 normalized intensity
ATTTTCTCATCCCAGGGATAATGATAAAGAGCCTAGGGAGATTAGAGTATCGGTCGA	-0.184 log2 normalized intensity
